USP8 block – inhibitors of human USP8 deubiquitinase. purified USP8, Ub-rhodamine cleavage fluorescence, 30 min. actives 4.2% (n = 47,000). Ubiquitin carboxyl-terminal hydrolase 8 (Homo sapiens), P40818. inhibition, % at 20 µM
USP28 block – inhibitors of human USP28 deubiquitinase; purified USP28, Ub-rhodamine cleavage fluorescence, 30 min; inhibition, % at 25 µM; actives 3% (n = 47,000); AID 1645857, 2021
Target sequence (Q96RU2 whole entry, looked up): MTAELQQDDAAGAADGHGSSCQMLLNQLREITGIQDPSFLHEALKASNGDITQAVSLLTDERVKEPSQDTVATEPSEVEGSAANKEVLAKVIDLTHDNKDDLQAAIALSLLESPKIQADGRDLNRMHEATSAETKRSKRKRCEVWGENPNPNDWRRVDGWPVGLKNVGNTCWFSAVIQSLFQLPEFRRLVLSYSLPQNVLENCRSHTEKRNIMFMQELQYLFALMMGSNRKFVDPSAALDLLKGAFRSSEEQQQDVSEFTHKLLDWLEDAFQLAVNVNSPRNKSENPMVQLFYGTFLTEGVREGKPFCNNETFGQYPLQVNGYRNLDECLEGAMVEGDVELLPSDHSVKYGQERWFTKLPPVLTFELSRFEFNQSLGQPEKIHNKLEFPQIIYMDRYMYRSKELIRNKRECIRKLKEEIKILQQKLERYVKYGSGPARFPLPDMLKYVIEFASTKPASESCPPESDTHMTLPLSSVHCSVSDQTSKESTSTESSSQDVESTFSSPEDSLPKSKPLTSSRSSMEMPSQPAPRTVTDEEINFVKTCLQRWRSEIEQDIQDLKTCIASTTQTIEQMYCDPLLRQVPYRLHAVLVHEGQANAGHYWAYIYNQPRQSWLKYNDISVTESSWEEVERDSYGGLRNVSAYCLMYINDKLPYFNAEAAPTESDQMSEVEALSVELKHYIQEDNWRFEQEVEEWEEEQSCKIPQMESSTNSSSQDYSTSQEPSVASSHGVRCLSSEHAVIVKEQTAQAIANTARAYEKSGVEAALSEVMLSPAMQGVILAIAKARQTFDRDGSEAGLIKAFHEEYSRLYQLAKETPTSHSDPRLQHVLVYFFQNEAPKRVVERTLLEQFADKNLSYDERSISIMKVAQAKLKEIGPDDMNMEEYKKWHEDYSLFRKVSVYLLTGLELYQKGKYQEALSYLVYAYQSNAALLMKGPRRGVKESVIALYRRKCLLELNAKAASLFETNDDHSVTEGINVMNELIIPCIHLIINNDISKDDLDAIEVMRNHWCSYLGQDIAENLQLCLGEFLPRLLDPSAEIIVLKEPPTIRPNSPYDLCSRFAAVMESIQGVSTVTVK
USP30 inh – inhibitors of human USP30 deubiquitinase | AID 1645860, 2021 | Ubiquitin carboxyl-terminal hydrolase 30 (Homo sapiens), Q70CQ3 | purified USP30, Ub-rhodamine cleavage fluorescence | actives 5.3% (n = 47,000) | inhibition, % at 25 µM
USP17 block – inhibitors of human USP17 deubiquitinase. Ubiquitin carboxyl-terminal hydrolase 17-like protein 5 (Homo sapiens), A8MUK1. purified USP17, Ub-rhodamine cleavage fluorescence, 3 h. inhibition, % at 50 µM. actives 6.5% (n = 47,000). AID 1645855, 2021
Active calls of the source: *; i = inactive; . = no result given. In the library only some 13% were active in any assay of this set; here they are far more common. Rule as the data show it: active = inhibition above about 30%; inactive = the rest.

SMILES	USP8 block	USP28 block	USP30 inh	USP17 block
CC(Sc1nnc2ccccn12)C(=O)Nc1cccc([N+](=O)[O-])c1 (stereo unspecified)	0	.	.	-4
COc1ccc2nc(Nc3nc(-c4cnc(N5CCOCC5)nc4C)cc(=O)[nH]3)nc(C)c2c1	1	2	10	52*
CC1CCN(c2nc(F)c3c(c2F)S(=O)(=O)CCN3CC2CCCO2)CC1 (stereo unspecified)	-39	-6	-9	-17
O=C(/C=C/C=C/C=C/C1CCCCC1)NC1=C[C@@](O)(/C=C/C=C/C=C/C(=O)NC2=C(O)CCC2=O)[C@@H]2O[C@@H]2C1=O	-24	75*	-39	68*
CCOc1ccc2cc3c(nc2c1)OC(=O)N(Cc1ccc(C)o1)C3	15	13	53*	21
O=C(Nc1sc2c(c1C(=O)NCc1cccnc1)CCCC2)c1csnn1	-17	38*	11	49*
CCOC(=O)c1ccc(NC(=O)Cn2cnc3c(nc4n3CCCCC4)c2=O)cc1	24	14	49*	12
CCOC(=O)C1=C(c2ccccc2)Nc2c(c(=O)n(C)c(=O)n2C)C1c1ccncc1 (stereo unspecified)	13	8	27	8
COc1ccc(-c2nc(-c3cn(-c4ccccc4)nn3)no2)c(OC)c1	38*	54*	94*	71*
Cc1noc(C)c1COc1cccc(C(=O)Nc2cc(Cl)ccc2-n2cncn2)c1	0	52*	4	38*
Cc1nccc(-c2ccc3c(c2)OCO3)n1	12	1	-63	5
COc1ccc2[nH]c(C(=O)N(Cc3ccccn3)Cc3ccccn3)cc2c1	81*	1	-7	44*
O=C(NCc1ccc(Cl)cc1)C1CCN(c2cncnc2N2CCCC2)CC1	-21	2	-49	-31
CC(=O)C1=C(C)Nc2nc3ccccc3n2C1c1ccco1 (stereo unspecified)	-10	-28	-417	27
O=C(COc1ccccc1)N(Cc1ccccc1O)c1ccccc1Cl	14	25	33*	29
Cc1ccc(C(=O)NCCc2nnc3ccc(SCc4c(F)cccc4Cl)nn23)cc1	15	16	30*	6
CCc1nc(SCc2nc(N)nc(Nc3ccccc3)n2)n[nH]1	76*	8	14	17
Cc1ccc(S(=O)(=O)NCc2nc(C(=O)N3CCCC3)c(C)o2)cc1Cl	-3	-5	-12	-5
O=C(C1CCCC1)N1CCN(c2ccccc2)CC(Cc2cnccn2)C1 (stereo unspecified)	19	2	15	13
CN(C(=O)Cn1c(=O)n(-c2ccc(Cl)cc2)c(=O)c2c3c(sc21)CCCC3)C1CCCCC1	1	20	32*	41*
CCOC(=O)c1cc2c(ccn2C)n1CC(=O)N1CCN(C(=O)c2ccco2)CC1	37*	-113	-486	-78
Cc1ccc2c(c1)-c1c(c(C(=O)N3CCN(c4ccccc4)CC3)nn1C)CS2	-239	-260	i	-193
COc1cccc(-c2ccc3nc(N4CCC(C(N)=O)CC4)sc3n2)c1	14	2	8	49*
CC(C(=O)Nc1ccc2[nH]c(=O)[nH]c2c1)N1CCCCCC1 (stereo unspecified)	3	-1	-2	6
Cc1n[nH]c(C)c1CCc1nc2c3ccccc3nc(SCC(=O)c3ccc(F)cc3)n2n1	11	8	71*	53*
SMILES	USP8 block	USP28 block	USP30 inh	USP17 block
O=C(Nc1ccc(F)cc1F)c1csc(-c2ccccc2)n1	9	15	21	83*
CCC1Oc2ccccc2C(=O)N(Cc2ccccc2Cl)C1=O (stereo unspecified)	22	17	24	15
Cc1cccc(NC(=O)CC2C(=O)N(Cc3cccnc3)c3nc4ccccc4n32)c1 (stereo unspecified)	-13	-14	-7	-16
CC1=C(C(=O)Nc2ccc(Cl)cc2)C(c2cccnc2)n2ncnc2N1 (stereo unspecified)	-39	-12	-12	-6
CCCc1ccc(S(=O)(=O)Nc2ncccc2OCc2cc(F)cc(F)c2)cc1	-3	-5	0	-5
COc1ccc(NC(=O)c2oc(=O)c3ccccc3c2-c2ccccc2)cc1	-4	-9	3	0
Cc1ccc(Cn2cc(-c3noc(-c4cccnc4)n3)nn2)cc1	5	0	0	9
O=C(Cc1cccnc1)Nc1ccc(N2CCN(C3CCCC3)C2=O)nc1	37*	-19	-101	3
C=C1NC(=O)[C@@H](CC)NC(=O)CNC(=O)[C@H](Cc2c[nH]c3cccc(OC)c23)NC(=O)[C@H](Cc2c[nH]c3ccccc23)NC(=O)c2csc(n2)[C@@H](C)NC(=O)CN(C)C1=O	10	-2	8	32*
O=C(c1cc(-c2ccc(Cl)cc2)n[nH]1)N1CCN(CCOc2ccc(Cl)cc2)CC1	-10	2	12	5
CCc1ccc(NC(=O)c2cn(C)nc2S(=O)(=O)N2CCCCCC2)cc1	-155	11	12	-8
Cc1nc2cc(N3CC(C(=O)Nc4cccc(C)c4C)CC3=O)ccc2o1 (stereo unspecified)	29	10	33*	18
CCN1C[C@H]2C3(CCN(C(=O)c4ccc(OC)cc4)CC3)CC[C@@]2(C(=O)N(C)C)C1	-197	0	1	-27
CC(=O)c1cccc(NC(=O)c2ccc(S(=O)(=O)N(C)Cc3ccccc3)cc2)c1	2	0	11	44*
CCOc1ccc(-n2c(=O)cc(N3CCN(C(=O)c4ccco4)CC3)[nH]c2=O)cc1	3	4	18	5
COc1ccc(N2CCn3c(SCC(=O)Nc4ccccc4)nnc32)cc1	14	5	43*	26
CC1=C(c2ccc(C)c(C)c2)S(=O)(=O)NC1=NCC(=O)NCc1ccccc1	-4	.	.	28
O=C(Nc1ccc(CN2CCOCC2)cc1)c1cccc(Br)c1	-8	38*	5	-4
COc1ccc(C(=O)CSc2nnc(-c3cccnc3)n2-c2ccccc2)cc1	8	0	52*	42*
N#Cc1cccc(NC(=O)N2CCC(CCOc3ccccc3)CC2)c1	10	18	33*	24
FC(F)(F)Oc1ccc(-c2cnc(NCc3ccc(Cl)cc3)nc2)cc1	28	20	34*	25
Cc1ccc(N(C(=O)CCCC(=O)Nc2ccccn2)C(C(=O)NC2CCCC2)c2ccc(F)cc2)c(C)c1 (stereo unspecified)	0	1	9	16
O=S(=O)(c1cccc(F)c1)N1CCN(c2nnnn2-c2ccccc2)CC1	-9	-7	-4	30*
Cc1cncc(C2CCCN2C(=O)c2ccc3n[nH]nc3c2)n1 (stereo unspecified)	-22	-1	-17	-6
Cc1ccc(F)cc1NC(=O)Cc1nnc(-c2ccc3ncccc3c2)o1	56*	3	1	25
CC(=O)c1cccc(NC(=O)NC2(c3noc(C)n3)CCCC2)c1	1	-3	0	-13
Cc1ccc(OCC(=O)Nc2cccc(-c3nc4ncccc4o3)c2)c(C)c1	0	16	59*	20
CCN1C(=O)c2cccnc2Sc2cc(NC(=O)CCc3ccccc3)ccc21	-5	9	-56	3
Cc1ccc2nc(CCc3ccc(NS(=O)(=O)c4cccc(Cl)c4C)cc3)[nH]c2c1	-8	52*	5	10
